Assay results taken from PubChem BioAssay.
For part of these data: Potency and affinity values are given separately. Calls of active or inactive are those of the source.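 Rule for the calls, unless noted: active = fluorescence ratio normalized to control raised more than 50% in primary screen plus both repeat runs; inactive = the rest.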

How the values were obtained:
[1] = tested on: TRPC4 beta (transient receptor potential cation channel C4), mouse; test: TRPC4 cation channel opening, retest – cell-based, Fluo4 calcium, HEK293 TRPC4beta/mu-opioid, duplicates, 10 µM, confirmation (AID 2426); settings: Fluo4 calcium fluorescence, at 10 µM; hits give high values
[2] = tested on: transient receptor potential cation channel C4 beta (TRPC4), mouse; test: TRPC4 cation channel opening, second retest – cell-based, second round, Fluo4, HEK293 TRPC4beta/mu-opioid, 1 µM, confirmation (AID 2461;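 active = primary screen active and over 50% activation in each of two duplicate runs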); settings: Fluo4 calcium fluorescence, at 1 µM; hits give high values
[3] = tested on: TRPC4 (transient receptor potential cation channel C4 beta), mouse; test: potentiation of DAMGO EC20 TRPC4 response – cell-based, second round, Fluo-4, HEK293 TRPC4beta/mu-opioid, 1 µM, confirmation (AID 2554;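 active = primary screen hit whose fluorescence ratio, in both repeats, exceeds the weak agonist control mean by 3 SD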); settings: DAMGO EC20, Fluo-4 calcium flux, at 1 µM; hits give high values
[4] = tested on: TRPC4 beta (transient receptor potential cation channel C4), mouse; test: potentiation of DAMGO EC20 TRPC4 response – cell-based, Fluo-4, HEK293 TRPC4beta/mu-opioid, confirmation (AID 2555;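 active = primary screen hit whose calcium fluorescence ratio, in both repeats, exceeds the weak agonist control mean by 3 SD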); settings: DAMGO EC20, Fluo-4 calcium flux, at 10 µM; hits give high values
[5] = target: Short transient receptor potential channel 4 (Mus musculus) (UniProt Q9QUQ5); test: blockers of DAMGO-evoked TRPC4 calcium flux – cell-based, Fluo4, HEK293 TRPC4beta/mu-opioid, confirmation (AID 2636;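 active = calcium signal cut by more than 3 SD below the full-agonist control yet still positive, in both repeats and the earlier primary screen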); settings: at 10 µM; hits give high values
Sequence of Short transient receptor potential channel 4 (Mus musculus) (Q9QUQ5 whole entry, looked up): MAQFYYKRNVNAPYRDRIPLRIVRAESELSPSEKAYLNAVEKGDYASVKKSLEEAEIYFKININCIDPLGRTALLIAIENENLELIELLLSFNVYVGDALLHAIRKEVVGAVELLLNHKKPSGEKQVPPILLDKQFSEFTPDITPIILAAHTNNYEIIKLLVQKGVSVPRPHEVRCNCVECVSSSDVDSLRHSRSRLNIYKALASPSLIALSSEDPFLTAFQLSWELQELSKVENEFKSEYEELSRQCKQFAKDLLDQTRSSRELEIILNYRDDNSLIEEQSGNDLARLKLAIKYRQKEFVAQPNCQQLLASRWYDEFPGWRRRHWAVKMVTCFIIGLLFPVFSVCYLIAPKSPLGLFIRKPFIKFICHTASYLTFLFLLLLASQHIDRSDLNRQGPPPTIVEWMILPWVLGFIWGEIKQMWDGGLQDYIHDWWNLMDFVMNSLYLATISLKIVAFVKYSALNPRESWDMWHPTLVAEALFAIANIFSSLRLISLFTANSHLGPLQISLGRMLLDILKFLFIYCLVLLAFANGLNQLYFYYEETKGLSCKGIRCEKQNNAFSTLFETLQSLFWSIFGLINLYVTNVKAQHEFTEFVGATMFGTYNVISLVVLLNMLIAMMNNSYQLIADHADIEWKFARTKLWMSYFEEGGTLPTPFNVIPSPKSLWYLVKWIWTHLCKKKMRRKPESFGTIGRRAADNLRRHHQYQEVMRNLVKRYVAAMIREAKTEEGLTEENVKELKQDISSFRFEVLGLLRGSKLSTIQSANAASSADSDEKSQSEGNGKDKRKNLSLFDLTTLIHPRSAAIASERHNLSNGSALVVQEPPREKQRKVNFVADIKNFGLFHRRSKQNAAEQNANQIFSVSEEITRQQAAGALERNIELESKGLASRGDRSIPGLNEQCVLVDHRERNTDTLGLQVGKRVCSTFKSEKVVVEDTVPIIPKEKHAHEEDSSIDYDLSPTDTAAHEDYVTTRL

[6] = target: Short transient receptor potential channel 4 (Mus musculus) (UniProt Q9QUQ5); test: blockers of DAMGO-evoked TRPC4 calcium flux – cell-based, second round, Fluo4, HEK293 TRPC4beta/mu-opioid, 1 µM, confirmation (AID 2637;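 active = calcium signal ratio cut to more than 3 SD under the fully stimulated control mean yet still positive, in both repeats and the primary screen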); settings: at 1 µM; hits give high values
[7] = target: Short transient receptor potential channel 4 (Mus musculus) (UniProt Q9QUQ5); test: calcium entry via TRPC4 opening agents – cell-based, HEK293 TRPC4/mu-opioid, Fluo-4 calcium, dose response (AID 434937;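 active = primary screen activator hit with a dose response curve and TRPC4 channel activation at any tested dose; inactive = no activation, no dose response, or not a primary hit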)
[8] = target: Short transient receptor potential channel 4 (Mus musculus) (UniProt Q9QUQ5); test: potentiation of DAMGO-evoked TRPC4 calcium signal – cell-based, HEK293 TRPC4/mu-opioid, Fluo-4 calcium, EC20 DAMGO, dose response (AID 434941;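 active = earlier screen potentiator hit that boosts the TRPC4 ion channel at some dose, with a dose response; inactive = no potentiation, no dose response, or not a prior hit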;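 note: calcium entry triggered by an EC20 dose of DAMGO at the co-expressed mu-opioid receptor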)
[9] = target: Short transient receptor potential channel 4 (Mus musculus) (UniProt Q9QUQ5); test: block of DAMGO-driven TRPC4 calcium entry – cell-based, HEK293 TRPC4/mu-opioid, Fluo-4 calcium, dose response (AID 434942;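 active = primary screen inhibitor hit that blocks the TRPC4 channel at some tested dose, yielding a dose curve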)
[10] = target: Short transient receptor potential channel 6 (Mus musculus) (UniProt Q61143); test: TRPC6 blockade by TRPC4 inhibitor hits – cell-based, HEK293, membrane potential dye, duplicate, selectivity assay for TRPC4 inhibitor project, confirmation (AID 434948;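 active = active in primary screen and both duplicates, each dropping signal beyond three positive-control SD with fluorescence still positive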); settings: HEK293 TRPC6, membrane potential dye fluorescence, at 10 µM, stimulated with maximal-effect acetylcholine; hits give high values
Sequence of Short transient receptor potential channel 6 (Mus musculus) (Q61143 whole entry, looked up): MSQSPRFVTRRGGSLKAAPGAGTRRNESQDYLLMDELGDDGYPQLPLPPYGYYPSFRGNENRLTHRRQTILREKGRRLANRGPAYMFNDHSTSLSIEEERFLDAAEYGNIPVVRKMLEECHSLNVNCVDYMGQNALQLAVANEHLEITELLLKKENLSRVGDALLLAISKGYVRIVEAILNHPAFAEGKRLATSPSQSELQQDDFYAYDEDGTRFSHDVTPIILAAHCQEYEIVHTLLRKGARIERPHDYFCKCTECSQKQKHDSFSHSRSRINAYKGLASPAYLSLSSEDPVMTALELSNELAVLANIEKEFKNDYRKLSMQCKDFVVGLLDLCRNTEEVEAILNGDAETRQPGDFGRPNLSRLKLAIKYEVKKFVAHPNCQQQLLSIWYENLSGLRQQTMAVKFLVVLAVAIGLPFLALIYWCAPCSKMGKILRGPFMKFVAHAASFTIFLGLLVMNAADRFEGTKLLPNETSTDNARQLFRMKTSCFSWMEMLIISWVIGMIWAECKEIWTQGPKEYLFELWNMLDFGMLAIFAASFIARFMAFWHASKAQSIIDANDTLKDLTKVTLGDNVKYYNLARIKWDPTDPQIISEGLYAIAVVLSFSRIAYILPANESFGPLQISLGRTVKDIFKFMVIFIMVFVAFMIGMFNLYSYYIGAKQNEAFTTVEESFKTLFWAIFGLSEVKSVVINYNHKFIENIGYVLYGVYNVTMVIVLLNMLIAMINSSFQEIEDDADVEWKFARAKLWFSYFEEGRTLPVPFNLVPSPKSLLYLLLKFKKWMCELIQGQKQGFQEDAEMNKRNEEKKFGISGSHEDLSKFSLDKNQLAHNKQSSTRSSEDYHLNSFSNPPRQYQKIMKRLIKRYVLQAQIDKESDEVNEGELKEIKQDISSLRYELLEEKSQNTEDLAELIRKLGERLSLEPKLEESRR

[11] = target: Short transient receptor potential channel 6 (Mus musculus) (UniProt Q61143); test: TRPC6 opening by TRPC4 activator hits – cell-based, HEK293, membrane potential dye, duplicate, selectivity assay for TRPC4 activator project, confirmation (AID 434950;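 active = membrane potential signal rise above negative control mean plus 3 SD in both duplicates, also active in the earlier TRPC4 screen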); settings: HEK293 TRPC6, membrane potential fluorescence, at 10 µM; activation: hits give high values; outcome: activation
[12] = target: Short transient receptor potential channel 6 (Mus musculus) (UniProt Q61143); test: positive modulators of mouse TRPC6 channel – HEK293 cells, membrane potential dye, duplicate, selectivity assay for TRPC4 potentiator project, confirmation (AID 434952;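 active = compound raising the membrane signal above positive-control mean plus 3 SD in both repeats, and a primary screen hit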); settings: HEK293 TRPC6, membrane potential dye fluorescence, at 10 µM, maximal acetylcholine added after compound; hits give high values
[13] = target: Short transient receptor potential channel 4 (Mus musculus) (UniProt Q9QUQ5); test: calcium flux activators in TRPC4/5HT1a cells, counter-screen for TRPC4 activator project, cell-based, second counter screen, HEK293 TRPC4/5HT1a, Fluo-4 (AID 434977;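 active = calcium signal rise above buffer-control mean plus 5 SD in both duplicates, and also a hit in the primary screen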); settings: Fluo-4 calcium flux, at 10 µM; hits give high values
[14] = serotonin-gated TRPC4 signal block – cell-based, second counter screen, HEK293 TRPC4/5HT1a, Fluo-4, counter-screen for TRPC4 inhibitor project, confirmation (AID 434978;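 active = primary screen active whose calcium signal fell more than 3 SD beyond the full-serotonin control mean in both duplicate plates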;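 note: serotonin given first at submaximal then at maximal dose after compound preincubation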); settings: Fluo-4 calcium flux, at 10 µM, serotonin added to trigger calcium flux; hits give high values
[15] = tested on: TRPC4 (mouse), co-expressed with 5HT1a in HEK293; test: enhancement of serotonin-evoked TRPC4 response – cell-based, second counter screen, HEK293 TRPC4/5HT1a, Fluo-4, counter-screen for TRPC4 potentiator project, confirmation (AID 434979;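 active = signal rise over 3 SD above mean of control wells given weak agonist, in both repeats and first screen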); settings: Fluo-4 calcium flux, at 10 µM, serotonin added at its EC20 dose; hits give high values
[16] = nonspecific calcium rise without TRPC4 – cell-based, HEK293 mu-opioid receptor line, counter-screen for TRPC4 activator project, confirmation (AID 449723;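 active = hit in primary screen, with calcium signal over 5 SD above buffer well mean in both duplicates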;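 note: counter screen cells carry the mu-opioid receptor alone and lack TRPC4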); settings: HEK293 mu-opioid cells, Fluo-4 calcium fluorescence, at 10 µM; hits give high values
[17] = nonspecific potentiation of DAMGO calcium response – cell-based, HEK293 mu-opioid receptor line, counter-screen for TRPC4 allosteric potentiator project, confirmation (AID 449724;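 active = calcium signal rise more than 3 SD above the low-dose agonist control mean, in both duplicate plates and the primary screen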); settings: HEK293 mu-opioid receptor cells, Fluo-4 calcium flux, at 10 µM, compound added before EC20 DAMGO stimulus; hits give high values

| SMILES | outcome [1] | outcome [2] | outcome [3] | outcome [4] | outcome [5] | outcome [6] | outcome [7] | outcome [8] | outcome [9] | outcome [10] | outcome [11] | outcome [12] | outcome [13] | outcome [14] | outcome [15] | outcome [16] | outcome [17] | potentiation [15] | potentiation [4] |
| --- | --- | --- | --- | --- | --- | --- | --- | --- | --- | --- | --- | --- | --- | --- | --- | --- | --- | --- | --- |
| CC(C)CN(C(=O)C1CC1)c1c(N)n(Cc2ccccc2)c(=O)[nH]c1=O | inactive | inactive | inactive | inactive | inactive | inactive | inactive | inactive | inactive | inactive | inactive | inactive | inactive | inactive | inactive | inactive | inactive |  |  |
| Cc1cc(C)nc(NNS(=O)(=O)c2ccc(F)c(Cl)c2)n1 | inactive | inactive | inactive | inactive | inactive | inactive | inactive | inactive | inactive | inactive | inactive | inactive | inactive | inactive |  | inactive | inactive | 6.83% (active) |  |
| O=S(=O)(Nc1ccc(S(=O)(=O)Nc2cccc3ccccc23)cc1)c1ccccc1 | inactive | inactive | inactive | inactive | inactive | inactive | inactive | inactive | inactive | inactive | inactive | inactive | inactive | inactive | inactive | inactive | inactive |  |  |
| COc1ccc(C(=O)N2CCN(c3c(C)cccc3C)CC2)cc1OC | inactive | inactive | inactive | inactive | inactive | inactive | inactive | inactive | inactive | inactive | inactive | inactive | inactive | inactive |  | inactive | inactive | 15% (active) |  |
| CC(Sc1nc2sc3c(c2c(=O)n1-c1ccccc1)CCCC3)C(=O)O (stereo not drawn) | inactive | inactive | inactive |  | inactive | inactive | inactive | inactive | inactive | inactive | inactive | inactive | inactive | inactive |  | inactive | inactive | 22.2% (active) | 12% (active) |
| CCCn1c(N)c(C(=O)CSc2n[nH]c(-c3ccc(C)cc3)n2)c(=O)[nH]c1=O | inactive | inactive | inactive | inactive | inactive | inactive | inactive | inactive | inactive | inactive | inactive | inactive | inactive | inactive | inactive | inactive | inactive |  |  |
| CC(C)CCn1c(N2CCN(c3cccc(Cl)c3)CC2)nc2c1c(=O)[nH]c(=O)n2C | inactive | inactive | inactive | inactive | inactive | inactive | inactive | inactive | inactive | inactive | inactive | inactive | inactive | inactive | inactive | inactive | inactive |  |  |
| O=S(=O)(c1ccc(Oc2ccc(Br)cc2)cc1)N1CCOCC1 | inactive | inactive | inactive | inactive | inactive | inactive | inactive | inactive | inactive | inactive | inactive | inactive | inactive | inactive | inactive | inactive | inactive |  |  |
| O=C(C[n+]1cc(-c2ccc(Br)cc2)n2c1CCCCC2)c1ccccc1 | inactive | inactive | inactive | inactive | inactive | inactive | inactive | inactive | inactive | inactive | inactive | inactive | inactive | inactive | inactive | inactive | inactive |  |  |
